Source: PubChem BioAssay (National Center for Advancing Translational Sciences (NCATS))
G9a block – qHTS Assay for Inhibitors of Histone Lysine Methyltransferase G9a | G9a H3K9 monomethylation, AlphaScreen, 2 h | 8.8% of 350,000 active | Histone-lysine N-methyltransferase EHMT2 (Homo sapiens), Q96KQ7 | Potency, µM (titrated, usually from 102 µM), hits mostly inhibitors; also: nearly all actives have a fitted effect of over 75% in size
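Signal arises when biotinylated H3K9 peptide, once monomethylated, bridges streptavidin donor and antibody-captured acceptor beads. Enzyme at 20 nM was preincubated 15 min with test compounds; peptide 500 nM and SAM 20 uM then reacted for 2 h.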
BAZ2B inh – qHTS Assay for Inhibitors of BAZ2B | Bromodomain adjacent to zinc finger domain protein 2B (Homo sapiens), Q9UIF8 | AID 504333, 2011 | Potency, µM (top dose mostly 114 µM), hits mostly inhibitors | AlphaScreen BAZ2B-H3K14Ac peptide displacement | 4.4% of 360,000 active; also: nearly all actives have a fitted effect of over 60% in size
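Protein-peptide AlphaScreen: BAZ2B 50 nM, b-H3K14Ac 50 nM, 1x PBS pH 7.4 + 0.01% Tween-20. Preincubation 30 min RT; cpd 30 min RT (top 110 uM); beads 20 min RT, light-protected.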
JMJD2A Tudor inh – qHTS Assay for Inhibitors of JMJD2A-Tudor Domain; Potency, µM (doses to about 114 µM), usual class: inhibitors; Lysine-specific demethylase 4A (Homo sapiens), O75164; AlphaScreen JMJD2A-Tudor / H3K4me3 peptide binding; 4.4% of 390,000 active; also: nearly all actives have a fitted effect of over 50% in size
Six1-Eya2 inh – qHTS Assay for Inhibitors of the Six1/Eya2 Interaction; activity change, % (concentration not given with the values); 0.56% of 360,000 active; AlphaScreen GST-Six1/His-Eya2 binding, biochemical; active compounds read low; in the data active = activity change below about -65%; inconclusive = mostly about -30% to -63%
Target sequence (O00167 whole entry, looked up): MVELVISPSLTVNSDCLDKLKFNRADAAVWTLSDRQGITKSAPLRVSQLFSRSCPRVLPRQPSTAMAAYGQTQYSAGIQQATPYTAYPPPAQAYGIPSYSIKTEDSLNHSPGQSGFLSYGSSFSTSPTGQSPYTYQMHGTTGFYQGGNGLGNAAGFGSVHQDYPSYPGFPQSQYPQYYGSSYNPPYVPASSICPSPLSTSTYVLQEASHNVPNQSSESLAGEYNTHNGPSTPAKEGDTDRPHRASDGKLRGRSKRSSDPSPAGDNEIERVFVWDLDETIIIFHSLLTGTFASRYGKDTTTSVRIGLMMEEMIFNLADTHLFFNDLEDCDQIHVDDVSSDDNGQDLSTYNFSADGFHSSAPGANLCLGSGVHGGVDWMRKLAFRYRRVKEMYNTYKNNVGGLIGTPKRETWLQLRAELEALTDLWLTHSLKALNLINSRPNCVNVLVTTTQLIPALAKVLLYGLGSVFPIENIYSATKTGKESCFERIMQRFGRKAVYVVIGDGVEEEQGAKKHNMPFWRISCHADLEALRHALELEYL
Target sequence (Q15475 whole entry, looked up): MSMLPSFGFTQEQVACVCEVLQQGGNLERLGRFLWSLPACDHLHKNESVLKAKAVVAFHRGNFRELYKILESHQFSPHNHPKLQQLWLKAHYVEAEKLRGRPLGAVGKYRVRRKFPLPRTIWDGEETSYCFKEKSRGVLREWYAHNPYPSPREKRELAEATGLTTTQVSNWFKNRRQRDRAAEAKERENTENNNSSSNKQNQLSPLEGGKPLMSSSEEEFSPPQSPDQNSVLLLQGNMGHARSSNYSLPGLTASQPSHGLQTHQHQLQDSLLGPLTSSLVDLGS
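AlphaScreen with GST-Six1 and His-Eya2 (5X mix: 250 nM and 500 nM), glutathione donor and nickel acceptor beads; buffer 50 mM Tris pH 8.0, 300 mM NaCl, 1 mM TCEP; 1 h at 37 C in the dark.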
HP1b chromo inh – HTS for Inhibitors of HP1-beta Chromodomain Interactions with Methylated Histone Tails | AlphaScreen HP1-beta / biotin-H3K9me3 peptide binding | Potency, µM (top dose mostly 114 µM), actives largely listed as inhibitors | 0.56% of 390,000 active; also: nearly all actives have a fitted effect of over 70% in size
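AlphaScreen: HP1-beta (50 nM) preformed 30 min with biotin-H3(1-18)K9me3 peptide (50 nM) in PBS pH 7.4, 0.01% Tween-20. Compound added for 30 min at RT, then streptavidin donor/nickel chelate acceptor beads (10 ug/mL) for 30 min.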
CtBP-E1A blk – qHTS Assay for Inhibitors of the CtBP/E1A Interaction; activity change, % (test concentration not listed); AlphaScreen GST-E1A/His-CtBP binding, 1536-well; active compounds read low; 0.49% of 340,000 active; AID 651724, 2012; in the data active = activity change below about -65%; inconclusive = mostly about -30% to -63%
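Homogeneous bead-based format: GST-tagged E1A captured on glutathione donor beads, His-tagged CtBP on nickel acceptor beads; compounds precede bead addition by 2 h at 37 °C.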
Of the large screens only hits and unclear results are named; the others gave an inactive call; ! = not confirmed by another sample. Shown are actives, neighbours in structure and some others; about 10% of the full set was active somewhere. Unless noted, calls follow the shape of the dose curve; as a rule, active = well fitted inhibition curve with a large enough effect; inconclusive = small, poorly fitted or top-dose-only effect; inactive = no such curve, though single readings can be large or run the other way.

CN(C)c1ccc(P(=O)(Nc2ccc([N+](=O)[O-])cc2)N2CCOCC2)c(NC(=O)c2cccs2)c1 (configuration not stated)	G9a block 44.7µM, BAZ2B inh inconclusive
COc1ccc(C(O)P(=O)(OCC(C)C)c2ccc(N(C)C)cc2)c(OC)c1 (configuration not stated)	G9a block inconclusive
C=CCN1C(=O)/C(=C/c2cc(C)n(-c3cccnc3)c2C)C(=O)NC1=S	G9a block inconclusive
c1ccc(CCn2nnnc2CN2CCC(n3nnc4ccccc43)CC2)cc1	none
NC(N)=NOCC[C@H](N)C(=O)O	G9a block 31.6µM! (no result: BAZ2B inh, JMJD2A Tudor inh, Six1-Eya2 inh, HP1b chromo inh, CtBP-E1A blk)
Cc1ccc2c(c1)CC1(CN2C)C(=O)NC(=O)N(CCC2=CCCCC2)C1=O (configuration not stated)	G9a block 10µM
O=c1[nH]c(=O)n(Cl)c(=O)n1Cl	none (no result: BAZ2B inh, JMJD2A Tudor inh, Six1-Eya2 inh, HP1b chromo inh, CtBP-E1A blk)
CC(C)(C)N1C(=O)NC(=O)/C(=C\c2ccc3c(c2)CCN3CCCCl)C1=O	G9a block 39.8µM, BAZ2B inh inconclusive, JMJD2A Tudor inh 39.8µM, HP1b chromo inh inconclusive
CCOc1ccc(C2CC(c3c(O)n(C)c(=O)n(C)c3=O)=NN2)cc1 (configuration not stated)	G9a block inconclusive, BAZ2B inh inconclusive
CCCCCCn1c(O)c(C=NC2CCCCC2N)c(=O)[nH]c1=O (configuration not stated)	JMJD2A Tudor inh inconclusive
C[n+]1c(-c2ccccc2)cc(CCCCc2cc(-c3ccccc3)[n+](C)c(-c3ccccc3)c2)cc1-c1ccccc1	G9a block 39.8µM, BAZ2B inh inconclusive, JMJD2A Tudor inh inconclusive
COC(=O)C1C=C2c3cccc4[nH]cc(c34)CC2N(C)C1 (configuration not stated)	G9a block inconclusive, BAZ2B inh 39.8µM (no result: JMJD2A Tudor inh, Six1-Eya2 inh, HP1b chromo inh, CtBP-E1A blk)
CC[C@@H](CO)NC(=O)[C@@H]1C=C2c3cccc4[nH]cc(c34)C[C@H]2N(C)C1	G9a block 14.1µM (no result: BAZ2B inh)
NC(Cc1ccc(F)cc1)c1csc(Nc2cnccn2)n1 (configuration not stated)	Six1-Eya2 inh -74.4, CtBP-E1A blk -83.2 (no result: G9a block, BAZ2B inh, JMJD2A Tudor inh, HP1b chromo inh)
COc1ccc(-n2c(/C=C/c3ccc(O)c(O)c3)nc3ccccc3c2=O)cc1	G9a block 31.6µM, BAZ2B inh inconclusive, JMJD2A Tudor inh inconclusive (no result: CtBP-E1A blk)
FC(F)(F)c1ccc(CNCCc2ccc3c(c2)OCO3)cc1	G9a block 22.4µM, BAZ2B inh 79.4µM, JMJD2A Tudor inh 56.2µM (no result: CtBP-E1A blk)
CN1[C@@H]2CC[C@H]1CC(O)C2 (some centres not stated)	none (no result: BAZ2B inh, JMJD2A Tudor inh, Six1-Eya2 inh, HP1b chromo inh, CtBP-E1A blk)
O=C1NC(=S)N(C2CC2)C(=O)/C1=C/c1ccc2c(c1)CCN2CCCCl	G9a block 11.2µM, BAZ2B inh 31.6µM, JMJD2A Tudor inh 44.7µM, HP1b chromo inh inconclusive
CCCCCCC(=O)OC1CC(C)(C)NC(C)(C)C1	none (no result: BAZ2B inh, JMJD2A Tudor inh, Six1-Eya2 inh, HP1b chromo inh, CtBP-E1A blk)
O=C(Cn1c(=O)oc2cc(S(=O)(=O)N3CCCC3)ccc21)Nc1cccc(C(F)(F)F)c1	none
COc1ccc(-c2cc(-c3ccccc3)[n+](C)c(-c3ccccc3)c2)cc1	none
O=C(c1ccco1)N1CCC2(CC1)CN(Cc1ccncc1)C2	none (no result: BAZ2B inh, JMJD2A Tudor inh, Six1-Eya2 inh, HP1b chromo inh, CtBP-E1A blk)
CCCCOP(=O)(OCCCC)C(Nc1ccc(C(=O)OCC)cc1)c1ccncc1 (configuration not stated)	none
COc1cc([C@@H]2c3cc4c(cc3[C@@H](O)C3COC(=O)C32)OCO4)cc(OC)c1O (some centres not stated)	none (no result: G9a block, BAZ2B inh, Six1-Eya2 inh, CtBP-E1A blk)
Nc1nonc1-n1nnc(C(=O)N/N=C/c2ccc3c(c2)OCO3)c1CSc1ccccc1	none
CCOC(=O)c1ccccc1NC(=O)N(Cc1ccc(CC)cc1)Cc1cn[nH]c1-c1ccc(OC)cc1	none (no result: Six1-Eya2 inh, CtBP-E1A blk)
CN(C)c1ccc(C(O)P(=O)(OC2CCCCC2)OC2CCCCC2)cc1 (configuration not stated)	BAZ2B inh 44.7µM, JMJD2A Tudor inh inconclusive
Clc1ccc(CS[C@@H](Cn2ccnc2)c2ccc(Cl)cc2Cl)cc1	none (no result: BAZ2B inh, JMJD2A Tudor inh, Six1-Eya2 inh, HP1b chromo inh, CtBP-E1A blk)
Cc1ccccc1-n1c(-c2ccc([N+](=O)[O-])cc2)nc2ccccc2c1=O	G9a block 70.8µM
CCC(CO)NC(=O)C1C=C2c3cccc4[nH]cc(c34)CC2N(C)C1 (configuration not stated)	G9a block inconclusive
NC(Cc1ccc(F)cc1)c1csc(Nc2ccccn2)n1 (configuration not stated)	Six1-Eya2 inh -85.5, CtBP-E1A blk -91.2 (no result: G9a block, BAZ2B inh, JMJD2A Tudor inh, HP1b chromo inh)
OCCN(CCO)CCO	none (no result: BAZ2B inh, JMJD2A Tudor inh, Six1-Eya2 inh, HP1b chromo inh, CtBP-E1A blk)
O=C(CNC(=O)c1ccc(Br)cc1)NCC(=O)OCC(=O)c1ccc([N+](=O)[O-])cc1	G9a block inconclusive
Cc1ccccc1Nc1c(-c2ccc(Br)cc2O)nc2sccn12	G9a block inconclusive, BAZ2B inh 22.4µM, JMJD2A Tudor inh inconclusive (no result: Six1-Eya2 inh, CtBP-E1A blk)
Cc1cccc(N2C(=O)NC(=O)C3(Cc4cc(C)ccc4N(C)C3)C2=O)c1 (configuration not stated)	G9a block 10µM
CCOC(=O)C1(c2ccccc2)Oc2ccccc2C(c2ccc(OC)cc2)=C1C(=O)OC (configuration not stated)	G9a block 22.4µM (no result: BAZ2B inh)
CC[C@H](C)[C@H](NC(=O)[C@@H]1CCCN1C(=O)[C@H](CCC(=O)O)NC(=O)[C@@H](NC(=O)[C@H](Cc1ccccc1)NC(=O)[C@@H]1CCCN1C(=O)[C@@H](N)Cc1ccc(O)cc1)C(C)C)C(=O)O	none (no result: BAZ2B inh, JMJD2A Tudor inh, Six1-Eya2 inh, HP1b chromo inh, CtBP-E1A blk)
COc1ccc(C2=NCC(=O)N(CC(=O)NCc3ccco3)c3sc4c(c32)CCCC4)cc1OC	G9a block 15.8µM
CCC(=O)N1N=C(c2c(O)n(C)c(=O)n(C)c2=O)CC1c1ccccc1 (configuration not stated)	G9a block 25.1µM (no result: CtBP-E1A blk)
CCN1C(=O)/C(=C/c2ccc3c(c2)CCN3CCCCl)C(=O)NC1=S	G9a block inconclusive, BAZ2B inh 39.8µM, JMJD2A Tudor inh 35.5µM, HP1b chromo inh inconclusive
CN1CCN(/N=C/c2c(O)n(Cc3ccc(F)cc3)c(=O)[nH]c2=O)CC1	G9a block 56.2µM (no result: CtBP-E1A blk)
